For experiment [1], the target named is T1, KGF (hKGF) (Homo sapiens, UniProt P21781 P21781:32-194).
T1 sequence: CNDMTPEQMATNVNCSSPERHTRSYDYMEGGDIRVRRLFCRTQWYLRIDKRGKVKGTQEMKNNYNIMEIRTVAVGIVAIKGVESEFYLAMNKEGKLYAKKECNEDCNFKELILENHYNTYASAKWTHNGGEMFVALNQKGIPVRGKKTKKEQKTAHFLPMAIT
Kind of experiment: filter; similar to random RNA. To be noted: label: 5'-biotin for BIAcore specificity; proposed double pseudoknot; ssRNA; 2'-F C and U.

For experiment [2], the target named is VEGF (hVEGF) (Homo sapiens, UniProt P15692-4 P15692-4:27-191). The experiment is described as follows: filter; similar to random RNA. To be noted: chain copies: 2; label: 5'-biotin for BIAcore specificity; proposed double pseudoknot; ssRNA; 2'-F C and U.
VEGF (hVEGF), sequence (P15692 other isoform, or with tags, fused parts or gaps): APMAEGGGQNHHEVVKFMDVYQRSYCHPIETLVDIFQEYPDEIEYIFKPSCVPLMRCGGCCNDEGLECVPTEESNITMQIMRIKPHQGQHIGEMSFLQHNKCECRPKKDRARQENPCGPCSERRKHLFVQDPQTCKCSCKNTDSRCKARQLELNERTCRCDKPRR
The target in experiment [3] is T2, TGF-beta2 (Homo sapiens, UniProt P61812 P61812:303-414).
T2 sequence: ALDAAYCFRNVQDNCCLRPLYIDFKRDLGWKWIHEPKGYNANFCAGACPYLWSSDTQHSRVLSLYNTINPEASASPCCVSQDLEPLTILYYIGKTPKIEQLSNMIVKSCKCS
Kind of experiment: filter; similar to random RNA by filter. The note with it: chain copies: 2; label: 5'-biotin for BIAcore specificity; proposed double pseudoknot; ssRNA; 2'-F C and U.

For two sequences, binding signal results are on record in US6124449, “High affinity TGFβ nucleic acid ligands and inhibitors” (NeXstar Pharmaceuticals, Inc.).

With “GGGAGGACGAUGCGGGGGUUAUUGGGCGUCAACAUCCCCGAUUCUUUUCACGUCCAGACGACUCGCCCGA”, the values for the binding signal in experiment [1], in experiment [2] and in experiment [3] were over 34000 fold Kd vs hTGF-beta1, over 340000 fold Kd vs hTGF-beta1 and over 340000 fold Kd vs hTGF-beta1, respectively.

For the sequence “GGGAGGACGAUGCGGUUAUGGGCGUCAACACCGCUAUUACAGUUUUCGCCUCCCCCAGACGACUCGCCCGA”, the binding signal in experiment [1] was over 34000 fold Kd vs hTGF-beta1; in experiment [2] it was over 340000 fold Kd vs hTGF-beta1; in experiment [3], over 340000 fold Kd vs hTGF-beta1.
